Source: PubChem BioAssay (EPA / NIEHS)
Inconclusive results are not listed. Calls of active or inactive are those of the source. The calls were made as follows: active = hit-call score of the fitted dose curve at least 0.9, where 1 is the maximum; inconclusive = response in the unintended direction; inactive = score below 0.9.

Columns and labels:
[1] = biological target: rat Glycine Receptor, Strychnine-sensitive (GlyRStrySens), Glra1 (gene 25674) (UniProt P07727); experiment: NVS_LGIC_rGlyRStrySens: NovaScreen (NVS) Ligand-Gated Ion Channel Assay for rat Glycine Receptor, Strychnine-sensitive (GlyRStrySens) (AID 2283341)
Chain of rat Glycine Receptor, Strychnine-sensitive (GlyRStrySens), Glra1 (gene 25674) (P07727 whole entry, looked up): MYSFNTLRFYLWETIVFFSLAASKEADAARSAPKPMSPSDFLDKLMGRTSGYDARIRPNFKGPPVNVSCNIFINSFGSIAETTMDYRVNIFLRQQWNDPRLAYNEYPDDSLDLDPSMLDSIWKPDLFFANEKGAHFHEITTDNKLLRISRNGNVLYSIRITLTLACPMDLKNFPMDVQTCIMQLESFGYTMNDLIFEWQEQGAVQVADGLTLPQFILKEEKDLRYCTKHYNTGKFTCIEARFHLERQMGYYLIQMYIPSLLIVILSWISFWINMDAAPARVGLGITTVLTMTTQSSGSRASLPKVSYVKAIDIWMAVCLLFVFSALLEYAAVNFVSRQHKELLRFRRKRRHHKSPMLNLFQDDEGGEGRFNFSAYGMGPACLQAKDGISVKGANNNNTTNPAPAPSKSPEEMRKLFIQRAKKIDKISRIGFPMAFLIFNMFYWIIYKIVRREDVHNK
Summary of the method: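 Radioligand displacement on rat spinal cord membranes, 1 hr, filter scintillation read-out. Single-concentration duplicate screen at 25 uM; chemicals meeting threshold (e.g., 30% inhibition) rerun in concentration-response up to 50 uM. Loss of binding fitted versus DMSO.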

[2] = biological target: Estrogen receptor (Homo sapiens) (UniProt P03372); experiment: OT_ER_ERaERa_1440: Odyssey Thera (OT) 24-hour HEK293T Protein-Complementation Assay for Estrogen Receptor-alpha/-alpha Homodimer (AID 2283349);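 also: hits raise fluorescence above DMSO for agonists and antagonists alike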
Chain of Estrogen receptor (Homo sapiens) (P03372 whole entry, looked up, the tested form may be a part): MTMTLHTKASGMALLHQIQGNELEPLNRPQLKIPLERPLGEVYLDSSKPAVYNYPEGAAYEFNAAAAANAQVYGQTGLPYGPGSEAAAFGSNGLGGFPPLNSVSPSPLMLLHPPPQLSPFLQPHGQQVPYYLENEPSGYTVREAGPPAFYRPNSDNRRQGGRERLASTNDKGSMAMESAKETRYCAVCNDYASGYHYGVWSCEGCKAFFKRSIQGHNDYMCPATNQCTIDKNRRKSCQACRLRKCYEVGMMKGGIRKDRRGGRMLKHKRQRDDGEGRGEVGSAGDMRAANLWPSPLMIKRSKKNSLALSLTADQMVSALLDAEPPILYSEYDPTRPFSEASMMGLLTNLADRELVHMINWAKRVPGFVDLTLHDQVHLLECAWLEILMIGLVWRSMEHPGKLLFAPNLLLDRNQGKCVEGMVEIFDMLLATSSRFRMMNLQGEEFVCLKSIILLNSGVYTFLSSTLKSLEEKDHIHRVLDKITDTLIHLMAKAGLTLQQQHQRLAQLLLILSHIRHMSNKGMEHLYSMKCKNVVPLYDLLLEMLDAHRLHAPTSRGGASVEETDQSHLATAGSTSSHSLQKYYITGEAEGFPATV
Summary of the method: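 HEK293T cells stably expressing the human ER alpha ligand-binding domain (aa 310-547) as a homodimer PCA were dosed for 24 hours. Fluorescence intensity was read by laser scanning cytometry, and gain of signal was fitted relative to DMSO vehicle.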

[3] = biological target: Estrogen receptor (Homo sapiens) (UniProt P03372); experiment: OT_ER_ERaERa_0480: Odyssey Thera (OT) 8-hour HEK293T Protein-Complementation Assay for Estrogen Receptor-alpha/-alpha Homodimer (AID 2283351);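 also: rise in fluorescence from reassembled reporter fragments on ERα LBD homodimer in nucleus or whole cell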
Summary of the method: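 HEK293T, stable ERα LBD (aa 310-547) PCA homodimer; 8 h compound exposure; fluorescence intensity, laser scanning cytometer; positive fitting direction, DMSO baseline.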

[4] = biological target: chimpanzee Androgen Receptor (AR), AR (gene 747460) (UniProt O97775); experiment: NVS_NR_cAR: NovaScreen (NVS) Nuclear Receptor Binding Assay for chimpanzee Androgen Receptor (AR) (AID 2283346);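 also: radioligand displacement from AR measured by scintillation counting in a cell-free assay; a loss of bound radioligand signal versus DMSO counts as binding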
Chain of chimpanzee Androgen Receptor (AR), AR (gene 747460) (O97775 whole entry, looked up): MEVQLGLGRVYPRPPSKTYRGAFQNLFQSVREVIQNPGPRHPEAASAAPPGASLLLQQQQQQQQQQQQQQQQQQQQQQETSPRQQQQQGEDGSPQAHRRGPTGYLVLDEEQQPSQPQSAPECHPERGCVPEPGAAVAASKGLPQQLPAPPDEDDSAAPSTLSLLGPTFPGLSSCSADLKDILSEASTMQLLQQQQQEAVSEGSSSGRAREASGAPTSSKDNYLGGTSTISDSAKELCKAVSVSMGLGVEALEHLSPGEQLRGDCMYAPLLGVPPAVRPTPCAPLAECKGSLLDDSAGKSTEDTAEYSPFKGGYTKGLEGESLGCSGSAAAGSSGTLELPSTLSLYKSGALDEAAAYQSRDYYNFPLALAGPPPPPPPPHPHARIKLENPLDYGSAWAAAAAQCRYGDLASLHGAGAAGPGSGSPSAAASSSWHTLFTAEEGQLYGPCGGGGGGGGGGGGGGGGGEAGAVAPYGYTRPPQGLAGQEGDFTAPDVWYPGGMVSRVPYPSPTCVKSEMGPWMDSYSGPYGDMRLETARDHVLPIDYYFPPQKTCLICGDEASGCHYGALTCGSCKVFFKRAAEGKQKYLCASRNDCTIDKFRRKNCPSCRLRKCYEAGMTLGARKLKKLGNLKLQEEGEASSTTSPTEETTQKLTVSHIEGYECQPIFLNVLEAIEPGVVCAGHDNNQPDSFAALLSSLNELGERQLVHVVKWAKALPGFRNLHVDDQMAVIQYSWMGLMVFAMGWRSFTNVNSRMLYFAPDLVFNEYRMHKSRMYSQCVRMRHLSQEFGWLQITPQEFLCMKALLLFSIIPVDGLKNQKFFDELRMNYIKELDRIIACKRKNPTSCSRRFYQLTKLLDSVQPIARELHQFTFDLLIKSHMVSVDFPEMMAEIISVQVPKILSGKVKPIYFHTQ
Summary of the method: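 Radioligand binding to chimpanzee AR expressed in Sf9/Sf21 cells, cell-free, measured 72 h after dosing by lysate-based scintillation counting. Loss of signal vs DMSO; initial duplicate screen at 25 uM, actives retested in concentration series.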

[5] = test system: guinea pig Histamine Receptor (H2), gene 100729734; experiment: NVS_GPCR_gH2: NovaScreen (NVS) G Protein-Coupled Receptor Assay for guinea pig Histamine Receptor (H2) (AID 2283342)
Summary of the method: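 Radioligand displacement on guinea pig striatal membranes, 1 h after dosing, filter-based scintillation counting; loss of signal versus DMSO. Single-point screen at 25 uM in duplicate, then concentration-response up to 50 uM.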

[6] = biological target: bovine Estrogen Receptor (ER), ESR1 (gene 407238) (UniProt P49884); experiment: NVS_NR_bER: NovaScreen (NVS) Nuclear Receptor Binding Assay for bovine Estrogen Receptor (ER) (AID 2283345);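 also: actives lower the bound radioligand count which means they displace the ER ligand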
Chain of bovine Estrogen Receptor (ER), ESR1 (gene 407238) (P49884 whole entry, looked up): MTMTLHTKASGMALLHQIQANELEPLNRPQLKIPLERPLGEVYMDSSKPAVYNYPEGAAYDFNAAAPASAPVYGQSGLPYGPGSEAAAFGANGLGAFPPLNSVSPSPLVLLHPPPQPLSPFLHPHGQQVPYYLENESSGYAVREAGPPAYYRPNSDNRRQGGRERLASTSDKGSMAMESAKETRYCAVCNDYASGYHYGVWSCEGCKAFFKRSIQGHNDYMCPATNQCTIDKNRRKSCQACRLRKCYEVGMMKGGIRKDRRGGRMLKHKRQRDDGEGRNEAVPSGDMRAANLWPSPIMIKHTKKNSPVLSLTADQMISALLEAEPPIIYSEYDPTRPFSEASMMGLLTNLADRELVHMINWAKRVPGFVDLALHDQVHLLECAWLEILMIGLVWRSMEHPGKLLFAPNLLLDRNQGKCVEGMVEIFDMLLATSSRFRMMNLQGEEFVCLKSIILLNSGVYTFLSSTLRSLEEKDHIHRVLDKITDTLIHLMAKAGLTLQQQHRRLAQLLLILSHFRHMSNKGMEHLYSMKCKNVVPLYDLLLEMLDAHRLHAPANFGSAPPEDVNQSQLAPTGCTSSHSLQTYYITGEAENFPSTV
Summary of the method: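 Cell-free radioligand binding with receptor from bovine uterine membranes, read by scintillation counting 18 h after dosing. Loss of specific binding was scored against DMSO; primary screen at 25 uM in duplicate, actives then run as concentration series.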

[7] = NVS_IC_rCaBTZCHL: NovaScreen (NVS) Ion Channel Assay for Calcium Channel, Type L, Benzothiazepine Site (CaBTZCHL) (AID 2283337)
Summary of the method: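 Scintillation counting of filter-bound radioligand gave the read-out, with reduced binding versus DMSO scored as activity. Membranes came from rat cortex and were read 1.5 h after compound addition. Chemicals were screened first in duplicate at 25 uM.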

[8] = biological target: rat Glutamate, MK-801 Agonist Site (GluNMDA_MK801), Grin1 (gene 24408) (UniProt P35439); experiment: NVS_LGIC_rGluNMDA_MK801_Agonist: NovaScreen (NVS) Ligand-Gated Ion Channel Assay for rat Glutamate, MK-801 Agonist Site (GluNMDA_MK801) (AID 2283340)
Summary of the method: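 Radioligand binding at MK-801 site in rat forebrain membranes, 1.5 h incubation, filter-based scintillation counting. Initially 25 uM in duplicate; actives then run in concentration-response up to 50 uM, fitted for gain of signal versus DMSO.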

[9] = biological target: bovine Gamma-Aminobutyric Acid Type A Receptor Agonist (GABAR Agonist), GABRA1 (gene 780973) (UniProt P08219); experiment: NVS_LGIC_bGABAR_Agonist: NovaScreen (NVS) Ligand-Gated Ion Channel Assay for bovine Gamma-Aminobutyric Acid Type A Receptor Agonist (GABAR Agonist) (AID 2283338)
Chain of bovine Gamma-Aminobutyric Acid Type A Receptor Agonist (GABAR Agonist), GABRA1 (gene 780973) (P08219 whole entry, looked up): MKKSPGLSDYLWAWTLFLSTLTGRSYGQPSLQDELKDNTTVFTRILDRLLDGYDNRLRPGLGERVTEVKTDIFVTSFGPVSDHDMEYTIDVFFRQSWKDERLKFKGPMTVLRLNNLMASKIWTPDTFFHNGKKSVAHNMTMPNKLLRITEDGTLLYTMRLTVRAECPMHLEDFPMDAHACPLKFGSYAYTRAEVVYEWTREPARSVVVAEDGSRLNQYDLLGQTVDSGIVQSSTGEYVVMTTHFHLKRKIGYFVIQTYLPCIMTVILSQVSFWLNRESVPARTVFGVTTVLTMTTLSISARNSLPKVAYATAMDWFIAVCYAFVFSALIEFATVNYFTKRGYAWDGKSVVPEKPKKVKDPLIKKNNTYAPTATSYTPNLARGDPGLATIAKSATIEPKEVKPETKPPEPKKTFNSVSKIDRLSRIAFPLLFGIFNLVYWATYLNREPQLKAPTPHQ
Summary of the method: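 Radioligand binding to bovine cerebellar membranes in agonist format, read by filter-based scintillation counting after 1 h. Primary screen in duplicate at 25 uM, with actives followed in concentration series. Gain of signal versus DMSO.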

[10] = test system: NCBI gene 100848466; experiment: NVS_NR_bPR: NovaScreen (NVS) Nuclear Receptor Binding Assay for bovine Progextron Receptor (PR) (AID 2283343);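 also: actives lower bound radioligand signal below DMSO meaning displacement of the label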
Summary of the method: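 Bovine uterine membrane preparation; radioligand displacement read by scintillation counting 18 h after dosing. Primary screen single concentration, 25 uM, in duplicate; actives followed up in concentration series. Signal loss versus DMSO baseline.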

[11] = biological target: human Constitutive Androstane Receptor (CAR), NR1I3 (gene 9970) (UniProt Q14994); experiment: NVS_NR_hCAR_Antagonist: NovaScreen (NVS) Nuclear Receptor Binding Assay for human Constitutive Androstane Receptor Antagonism (CAR) (AID 2283344)
Chain of human Constitutive Androstane Receptor (CAR), NR1I3 (gene 9970) (Q14994 whole entry, looked up): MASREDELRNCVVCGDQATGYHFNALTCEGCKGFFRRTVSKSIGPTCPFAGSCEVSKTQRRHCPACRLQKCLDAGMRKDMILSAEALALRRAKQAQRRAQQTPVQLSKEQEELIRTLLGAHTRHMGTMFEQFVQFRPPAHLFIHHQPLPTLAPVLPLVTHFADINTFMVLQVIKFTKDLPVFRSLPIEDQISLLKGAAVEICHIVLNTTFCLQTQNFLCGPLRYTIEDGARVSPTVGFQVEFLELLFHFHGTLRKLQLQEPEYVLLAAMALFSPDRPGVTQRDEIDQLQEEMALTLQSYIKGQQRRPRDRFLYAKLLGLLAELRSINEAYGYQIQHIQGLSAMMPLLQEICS
Summary of the method: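 Cell-free TR-FRET binding read 1 h after dosing, antagonist mode; loss of signal versus DMSO baseline. Primary screen in duplicate at a single 25 uM; actives retested in concentration series.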

[12] = biological target: Estrogen receptor (Homo sapiens) (UniProt P03372); experiment: NVS_NR_hER: NovaScreen (NVS) Nuclear Receptor Binding Assay for human Estrogen Receptor (ER) (AID 2283348)
Summary of the method: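 Radioligand competitive displacement binding to estrogen receptor from MCF7 extract, cell-free; 18 h after dosing, scintillation read-out. Primary screen in duplicate at 25 uM; actives followed up in concentration series; loss of signal vs DMSO.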

[13] = biological target: Bile acid receptor (Homo sapiens) (UniProt Q96RI1); experiment: NVS_NR_hFXR_Antagonist: NovaScreen (NVS) Nuclear Receptor Binding Assay for human Farnesoid X Receptor Antagonism (FXR) (AID 2283350)
Chain of Bile acid receptor (Homo sapiens) (Q96RI1 whole entry, looked up): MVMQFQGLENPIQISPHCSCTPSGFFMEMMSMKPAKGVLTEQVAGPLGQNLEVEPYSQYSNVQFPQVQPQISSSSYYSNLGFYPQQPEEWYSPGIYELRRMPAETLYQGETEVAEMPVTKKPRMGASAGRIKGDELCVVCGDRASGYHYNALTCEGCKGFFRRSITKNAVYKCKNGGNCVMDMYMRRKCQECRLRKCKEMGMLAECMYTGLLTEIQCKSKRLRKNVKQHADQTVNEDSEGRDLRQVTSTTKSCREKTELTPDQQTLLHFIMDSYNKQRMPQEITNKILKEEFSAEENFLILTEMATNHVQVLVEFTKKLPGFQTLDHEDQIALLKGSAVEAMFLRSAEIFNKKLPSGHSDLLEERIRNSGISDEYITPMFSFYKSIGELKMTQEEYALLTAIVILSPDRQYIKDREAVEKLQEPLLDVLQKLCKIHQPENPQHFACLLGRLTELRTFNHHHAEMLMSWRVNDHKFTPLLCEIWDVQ
Summary of the method: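 Cell-free TR-FRET ligand-binding read-out on human FXR (NR1H4) in antagonist mode, measured 1 h after dosing. Primary screen in duplicate at 25 uM, actives retested in concentration series; signal loss scored versus DMSO.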

Which outcome [1] does the source give for CCCCC(CC)CO (stereo unspecified) here?
Its outcome is “inactive”.

With COc1ccc(C(=O)Nc2nc3ccccc3c(NCc3ccccc3)c2C#N)cc1 as the compound, how does the outcome [2] read?
Its outcome is “inactive”.

And the outcome [3]?
Its outcome is “inactive”.

With CCc1cc(C2=C(C(=O)O)N(c3ccccc3C(F)(F)F)S(=O)(=O)c3ccccc32)cc2c1OCO2 as the compound, how does the AC50 [4] read?
Its AC50 is 25 µM (active).

With CCCCCCCCCC[N+](C)(C)[O-] as the compound, how does the outcome [5] read?
The outcome was “inactive”.

What about the outcome [2] of the same compound?
The outcome was “inactive”.

And the outcome [3]?
The outcome was “inactive”.

Which outcome [6] does the source give for CCCCC(CC)COC(=O)CCCCCCCC(=O)OCC(CC)CCCC (stereo unspecified) here?
The outcome was “inactive”.

Which outcome [2] does the source give for OCC(CO)n1cnc(-c2ccc(F)cc2)c1-c1ccnc(Oc2ccccc2)n1 here?
The outcome was “inactive”.

What about the outcome [3] of the same compound?
Its outcome is “inactive”.

With CC(C)c1cccc(C(C)C)c1 as the compound, how does the outcome [2] read?
The outcome was “inactive”.

And the outcome [3]?
Its outcome is “inactive”.

With CC(C)NCC(O)c1ccc(O)c(O)c1 (stereo unspecified) as the compound, how does the outcome [5] read?
The outcome was “inactive”.

For CCCCCCCC(=O)OC, which outcome [2] is on record?
Its outcome is “inactive”.

And the outcome [3]?
The outcome was “inactive”.

With S=c1[nH]c2ccccc2s1 as the compound, how does the outcome [4] read?
The outcome was “inactive”.

For NC(=Nc1ccccc1)Nc1ccccc1, which AC50 [7] is on record?
Its AC50 is 40.6 µM (active).

What about the outcome [2] of the same compound?
The outcome was “inactive”.

And the outcome [3]?
The outcome was “inactive”.

With NC1CCCCC1 as the compound, how does the outcome [8] read?
The outcome was “inactive”.

And the outcome [2]?
The outcome was “inactive”.

And the outcome [3]?
The outcome was “inactive”.

Which outcome [4] does the source give for CC(=O)CC(c1ccccc1)c1c(O)c2ccccc2oc1=O (stereo unspecified) here?
The outcome was “inactive”.

With CC(C)(C)c1ccccc1 as the compound, how does the outcome [9] read?
The outcome was “inactive”.

Which AC50 [10] does the source give for O=C1c2c(O)cccc2Cc2cccc(O)c21 here?
Its AC50 is 42.7 µM (active).

Which outcome [11] does the source give for O=C1NC(=O)C(c2ccccc2)(c2ccccc2)N1 here?
Its outcome is “inactive”.

For CC(=O)O[C@]1(C(C)=O)CC[C@H]2[C@@H]3C=C(Cl)C4=CC(=O)[C@@H]5C[C@@H]5[C@]4(C)[C@H]3CC[C@@]21C, which outcome [5] is on record?
The outcome was “inactive”.

What about the AC50 [10] of the same compound?
The AC50 was 0.0857 µM (active).

With CCCCCCCCCCCCCCCCO as the compound, how does the outcome [2] read?
The outcome was “inactive”.

What about the outcome [3] of the same compound?
Its outcome is “inactive”.

With Cc1ccc(C(C)(C)C)c(O)c1 as the compound, how does the outcome [12] read?
Its outcome is “inactive”.

What about the outcome [2] of the same compound?
Its outcome is “inactive”.

What about the outcome [3] of the same compound?
Its outcome is “inactive”.

What does the source list for CC(C)OC(=O)C(C)(C)Oc1ccc(C(=O)c2ccc(Cl)cc2)cc1?
outcome [12]: inactive; outcome [2]: inactive; outcome [13]: inactive; outcome [3]: inactive

With CCCCC(CC)COP(=O)(OCC(CC)CCCC)OCC(CC)CCCC (stereo unspecified) as the compound, how does the AC50 [4] read?
The AC50 was 18.1 µM (active).

What does the source list for O=C(O)CC(O)(CC(=O)O)C(=O)O?
outcome [2]: inactive; outcome [3]: inactive

With CCCCCCCCCCCCCCOS(=O)(=O)O as the compound, how does the AC50 [10] read?
Its AC50 is 25 µM (active).

What about the outcome [2] of the same compound?
Its outcome is “inactive”.

What about the outcome [3] of the same compound?
The outcome was “inactive”.

With N[C@@H](Cc1c[nH]c2ccccc12)C(=O)O as the compound, how does the outcome [9] read?
The outcome was “inactive”.

Which results are given for CC1=C(C)S(=O)(=O)CCS1(=O)=O?
outcome [2]: inactive; outcome [3]: inactive
